Source: PubChem (several laboratories)
LGR2 inh: inhibitors of bursicon-induced LGR2 CRE-luciferase signal, primary screen, cell-based, HEK293, CRE-luciferase reporter, bursicon stimulation. inhibition, % at 9.99 µM. bursicon-stimulated, 4 h. AID 720647, 2013. Drosophila bursicon receptor LGR2 (rickets). hit rate 0.35% among 380,000;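 active = drop in luminescence signal, shown as inhibition above about 50% in the replicate tests, limit read from the data, passing the limit was not always enough; inconclusive = probably only some replicates passing the limit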;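 note: agonist challenge used bursicon conditioned medium at about half maximal strength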
MITF TRPM1 HTS: activators of MITF-driven TRPM1 promoter reporter, primary screen, cell-based, SK-MEL-5, luciferase, single point | SK-MEL-5 TRPM1-promoter luciferase, 24 h; % of positive control, neutral wells = 0 | activation, % at 12.5 µM | hit rate 0.75% among 300,000 | AID 588334, 2011;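 active = mean activation of at least 80% with every replicate also reaching 80%; inconclusive = mean reaches 80% but some replicate falls short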;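 note: 0% = neutral control wells and 100% = parthenolide positive control wells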
TWEAK-Fn14 inh: inhibitors of TWEAK-Fn14 signaling, primary screen, luciferase reporter cells, uHTS; TWEAK-stimulated Fn14 reporter cells, luciferase luminescence, 8 h; hit rate 2% among 360,000; inhibition, % at 10 µM; AID 1159606, 2016; in the data active = inhibition above about 50%
MITF TRPM1 inh: inhibitors of MITF-dependent TRPM1 promoter reporter, primary screen, cell-based, SK-MEL-5, single point, luciferase. inhibition, % at 12.5 µM. SK-MEL-5 TRPM1 promoter luciferase, 24 h. hit rate 0.83% among 330,000. AID 488899, 2010;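 active = mean inhibition across replicates of 60% or more, whatever share of single replicates reaches that level; inconclusive = some that reach 60%, reason not given; inactive = mean inhibition across replicates below 60%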
EBV LMP1 NFkB: EBV LMP1-driven NF-kappaB luciferase reporter inhibitors, primary screen, cell-based, luminescence, single point | LMP1-induced NF-kappaB luciferase reporter cells | inhibition, % at 12.5 µM | hit rate 0.69% among 350,000; in the data active = inhibition above about 41%; inconclusive = no clear call, values can overlap the other calls;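 note: 0% = neutral control wells and 100% = reference inhibitor control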
TROY NFkB inh: inhibitors of TROY-driven NF-kB signaling, primary screen, Q293 LMP1-TROYcd cells, NF-kB luciferase, uHTS | Q293 LMP1-TROYcd NF-kB luciferase reporter, 4 h | hit rate 0.98% among 360,000 | inhibition, % at 10 µM;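 active = compounds whose plate-normalised and pattern-corrected inhibition of the luciferase reporter signal at the single screening dose is 50% or more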
An asterisk follows results filed as active; ! = repeats disagree. Compounds with a hit are over-represented: about 3% of the library has one in this group of screens.

For COc1cccc(S(=O)(=O)N2CC[C@@H]3[C@@H](CO)Nc4ccc(C#Cc5cccnc5)cc4[C@@H]32)c1 the results were LGR2 inh -2.
For O=C1NN(c2ccccc2)C(=O)/C1=C/c1ccc(-c2ccc(Cl)c(C(=O)O)c2)o1 the results were LGR2 inh -5, MITF TRPM1 HTS 12, TWEAK-Fn14 inh -9, MITF TRPM1 inh -11, EBV LMP1 NFkB -15 and TROY NFkB inh 4.
`CCOC(=O)c1sc(NC(=O)c2ccc(Br)o2)cc1C` gave MITF TRPM1 HTS 94*, TWEAK-Fn14 inh -3, MITF TRPM1 inh -98, EBV LMP1 NFkB -60 and TROY NFkB inh -35.
For CCCC(=O)N1CCCC(c2cc(C(=O)Nc3ccccc3)no2)C1 (centres undefined) the results were LGR2 inh 82*, TWEAK-Fn14 inh 95* and TROY NFkB inh 83*.
Screening Nc1[nH]n(-c2ccccc2)c(=O)c1N=Nc1ccccc1[N+](=O)[O-] returned MITF TRPM1 HTS 128*, TWEAK-Fn14 inh -17, MITF TRPM1 inh -119, EBV LMP1 NFkB -44 and TROY NFkB inh -71.
`CC(=O)c1sc2nc(C)cc(C)c2c1N` gave MITF TRPM1 HTS 11, TWEAK-Fn14 inh 0, MITF TRPM1 inh -12, EBV LMP1 NFkB 6 and TROY NFkB inh 1.
Screening O=C(NCC[C@@H]1CC[C@@H](NS(=O)(=O)c2cccc(F)c2)[C@@H](CO)O1)C1CCCC1 returned LGR2 inh -7.
For CO[C@H]1CN(C)C(=O)c2ccc(NS(=O)(=O)c3cccc(C)c3)cc2OC[C@H](C)NC[C@@H]1C the results were LGR2 inh 1.
`CN(C)C(=O)c1cccc(-c2ccc(C3[C@@H]4CN(S(=O)(=O)c5ccccc5)C[C@H]3N4)cc2)c1` (some centres undefined) gave LGR2 inh 24.
COc1ccc(CNC(=O)c2c(C)oc3c2C(=O)c2ccccc2C3=O)cc1 was read as LGR2 inh 77*, MITF TRPM1 HTS -103, TWEAK-Fn14 inh 99*, MITF TRPM1 inh 104*, EBV LMP1 NFkB 13 and TROY NFkB inh 56*.
For CCCNC(=O)N1[C@H](CO)[C@@H](c2ccc(C3=CCCC3)cc2)[C@@H]1CN(C)C(C)=O the results were LGR2 inh 9.
`CCOC(=O)C1CCCN(c2ccc(NC(=O)c3snc4c(=O)[nH]c(C)nc34)cc2)C1` (centres undefined) gave LGR2 inh -8, MITF TRPM1 HTS -27, TWEAK-Fn14 inh -28, MITF TRPM1 inh 29, EBV LMP1 NFkB -54 and TROY NFkB inh 51*.
CC1CCC(NC(=O)c2cc3c(s2)CCCC3)CC1 (centres undefined) was read as LGR2 inh -68, MITF TRPM1 HTS 100*, TWEAK-Fn14 inh -62, MITF TRPM1 inh -98, EBV LMP1 NFkB -23 and TROY NFkB inh -65.
For CCc1cc[n+](C2=C([O-])c3ccccc3C(=O)/C2=N\S(=O)(=O)c2cccs2)cc1 the results were LGR2 inh 17, MITF TRPM1 HTS -97, TWEAK-Fn14 inh 16, MITF TRPM1 inh 97*, EBV LMP1 NFkB 3 and TROY NFkB inh 24.
CCC(C)Nc1nc(-c2ccccn2)nc2ccccc12 (centres undefined) was read as LGR2 inh 17, MITF TRPM1 HTS -26, TWEAK-Fn14 inh -6, MITF TRPM1 inh 27, EBV LMP1 NFkB 48* and TROY NFkB inh -5.
For CSC(=N/N=C(\N)c1cnccn1)SC the results were LGR2 inh -1, MITF TRPM1 HTS -5, TWEAK-Fn14 inh -18, MITF TRPM1 inh 3, EBV LMP1 NFkB 43* and TROY NFkB inh -9.
COc1ccc(-c2cc(=O)c3cc(F)ccc3[nH]2)cc1 was read as LGR2 inh -18, MITF TRPM1 HTS 55, TWEAK-Fn14 inh -9, MITF TRPM1 inh -44, EBV LMP1 NFkB -1 and TROY NFkB inh -41.
Screening O=C(N/N=C(\c1ccccc1)c1ccccn1)c1cccc([N+](=O)[O-])c1 returned MITF TRPM1 HTS -81, TWEAK-Fn14 inh -28, MITF TRPM1 inh 83*, EBV LMP1 NFkB 36 and TROY NFkB inh -10.
For CCCC(=O)Nc1ccc2c(c1)C(=O)N(C)C[C@H](OC)[C@@H](C)CN(CC1CCCC1)[C@@H](C)CO2 the results were LGR2 inh -5.
O=C(Nc1cccc2ccccc12)ON=C1CCCCC1 was read as LGR2 inh 4, TWEAK-Fn14 inh 81* and TROY NFkB inh 76*.
For O=[N+]([O-])c1ccc(COc2ccc(-c3[nH]ncc3-c3ccc(Cl)cc3)c(O)c2)cc1 the results were LGR2 inh 10, MITF TRPM1 HTS -10, TWEAK-Fn14 inh 51*, MITF TRPM1 inh 11, EBV LMP1 NFkB -11 and TROY NFkB inh 23.
CC[n+]1c(/C=C/c2ccc(OC(C)=O)c(OC)c2)ccc2ccccc21 was read as LGR2 inh -26, MITF TRPM1 HTS 97*, TWEAK-Fn14 inh -30, MITF TRPM1 inh -84, EBV LMP1 NFkB 2 and TROY NFkB inh -37.
`Cc1cc(C)c(Cc2c(C)nc3c(C(=O)NCc4ccco4)cnn3c2C)c(C)c1` gave LGR2 inh 56*, MITF TRPM1 HTS -21, TWEAK-Fn14 inh 73*, MITF TRPM1 inh 21, EBV LMP1 NFkB 12 and TROY NFkB inh 88*.
CN1CCCCN2[C@@H](CO)[C@H](c3ccc(Br)cc3)[C@@H]2C1 was read as LGR2 inh -9.
`Cc1cc(Nc2cccc([N+](=O)[O-])c2)n2c(nc3ccccc32)c1C#N` gave LGR2 inh 32, MITF TRPM1 HTS -76, TWEAK-Fn14 inh 77*, MITF TRPM1 inh 76*, EBV LMP1 NFkB 50* and TROY NFkB inh 26.
Cc1cc(C)nc(Nc2cccc(Cl)c2)n1 was read as LGR2 inh -5, MITF TRPM1 HTS 37, TWEAK-Fn14 inh -4, MITF TRPM1 inh -42, EBV LMP1 NFkB 0 and TROY NFkB inh -22.
COCC(=O)N1C[C@@H](C)[C@H](OC)CN(C)C(=O)c2cc(NC(=O)NC(C)C)ccc2OC[C@H]1C was read as LGR2 inh -7.
For CNC[C@@H]1Oc2ncc(-c3ccc(OC)cc3)cc2C(=O)N([C@H](C)CO)C[C@H]1C the results were LGR2 inh 0.
CCCC(=O)OCC(=O)NCc1ccc(Cl)cc1 was read as LGR2 inh -12, MITF TRPM1 HTS 11, TWEAK-Fn14 inh -1, MITF TRPM1 inh -13, EBV LMP1 NFkB 0 and TROY NFkB inh 4.
Screening CNC[C@H]1Oc2cc(C#Cc3ccccc3F)ccc2S(=O)(=O)N([C@H](C)CO)C[C@@H]1C returned LGR2 inh 3.
Screening O=S(=O)(c1ccc(NC(=S)NCCC(c2ccccc2)c2ccccc2)cc1)N1CCOCC1 returned LGR2 inh 14, MITF TRPM1 HTS -24, TWEAK-Fn14 inh 56*, MITF TRPM1 inh 29, EBV LMP1 NFkB -7 and TROY NFkB inh 39.
